Source: PubChem
Pf growth 96h: inhibits malaria parasite growth, 96 h. P. falciparum luciferase reporter growth, 96 h. Potency, µM (highest dose often 28.7 µM), for the others: at the top dose activity change, negative = inhibition, usual class: inhibitors. 320,000 tested, 6.9% active. AID 504834; note: potency is the fitted concentration of half-maximal effect; % is set by controls: 0 for no effect and ±100 for the full control effect
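Parasite growth measured via integrated firefly luciferase reporter in P. falciparum. Infected erythrocytes at 2% hematocrit, 0.05% parasitemia final were treated 96 hours at 37 C under 5% CO2, and luminescence was read.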
CHX counter: affects cycloheximide protein synthesis inhibition readout, counter-screen | max response, % | cell reporter, cycloheximide protein synthesis inhibition counterscreen | 300,000 tested, 12% active | AID 2314; in the data active = max response mostly above about 13%, no sharp cut-off; inactive = mostly below about 14%; note: read at 38.3 µM for the half of the compounds with a filed dose; 0% is about no effect
Shiga inhibitor: blocks Shiga toxin action in Vero cells; Vero cells, Shiga toxin protein synthesis inhibition reporter; inhibition, % at 38.7 µM; 290,000 tested, 9.2% active; in the data active = inhibition mostly above about 28%, no sharp cut-off; inactive = mostly below about 43%; note: 0% is about no effect
Sm TGR block: S. mansoni TGR enzyme inhibition; Q962Y6; purified TGR, DTNB reduction, TNB absorbance 405 nm; Potency, µM (highest dose often 114 µM), inactives show at the highest dose activity change, negative = inhibition, actives largely listed as inhibitors; 360,000 tested, 3% active; note: potency is the fitted concentration of half-maximal effect; % is set by controls: 0 for no effect and ±100 for the full control effect; nearly all actives have a fitted effect of over 60% in size
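First, TGR (20 nM dispensed) and NADPH were mixed with compound. Second, a 15 min room-temperature incubation followed. Third, further NADPH and then DTNB were added to start the reaction. Finally, TNB absorbance was monitored kinetically.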
Pf growth 48h: inhibits P. falciparum growth in the first generation, 48 h. P. falciparum luciferase growth in erythrocytes, 48 h. Potency, µM (top dose mostly 28.7 µM), for inactives: at the highest dose activity change, negative = inhibition, most hits filed as inhibitors. 310,000 tested, 5.9% active. AID 504832; note: potency is the fitted concentration of half-maximal effect; % is set by controls: 0 for no effect and ±100 for the full control effect
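Luminescence readout; reporter = integrated firefly luciferase in P. falciparum. RBC culture at 2% hematocrit, 0.1% parasitemia final, 37 C/5% CO2; decreased signal taken as growth inhibition.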
NS1 function inh: influenza NS1 inhibition | Potency, µM (titrated, usually from 46.1 µM), inactives show top-dose activity, positive = more growth | 270,000 tested, 0.4% active | AID 2326; calls by dose curve; note: potency is the fitted concentration of half-maximal effect; actives are rising curves; nearly all actives have a fitted effect of over 50% in size
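In this qHTS, NS1 from influenza A is expressed in budding yeast, where it slows growth. Cells are switched from glucose to 2% galactose medium (pH 6.0, -URA), treated with compound, and growth recovery is read at OD600.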
* hit, by the source's call; ! = a repeat was not active. The list is not random: actives were taken first. Their share in the collection is about 21%. Unless noted, calls come from the whole dose curve; as a rule, active = well fitted curve in the direction sought with a large enough effect; inconclusive = small, poorly fitted or top-dose-only effect, or another doubt; inactive = no such curve, though single readings can be large; an effect the other way counts as inactive or inconclusive.

Screening O=C(CN1CCCN(S(=O)(=O)c2ccc(F)cc2)CC1)Nc1cccc(F)c1 returned Pf growth 96h 0%, CHX counter -4, Shiga inhibitor -3, Sm TGR block 40µM*, Pf growth 48h -4% and NS1 function inh -12%.
O=C(/C=C/c1ccc(Br)o1)Nc1nccs1 was read as Pf growth 96h 181%, CHX counter 39*, Shiga inhibitor 95*, Sm TGR block 3.2µM* and Pf growth 48h 204%.
Screening Cc1ccc(NC(=O)CCC(=O)N2CCOc3ccccc32)c(Cl)c1 returned Pf growth 96h -29%, CHX counter 11*, Shiga inhibitor 17*, Sm TGR block -11%, Pf growth 48h 38% and NS1 function inh -7%.
CCOC(=O)c1cc(-c2ccccc2)sc1NC(=O)C(C)C was read as Pf growth 96h inconclusive, CHX counter 4, Shiga inhibitor 10, Sm TGR block 0%, Pf growth 48h inconclusive and NS1 function inh -3%.
For Oc1ccccc1N=Cc1c(O)ccc2oc3c(c12)CCCC3 the results were Pf growth 96h inconclusive, CHX counter 8, Shiga inhibitor 10, Sm TGR block inconclusive, Pf growth 48h inconclusive and NS1 function inh -67%.
Screening CCOC(=O)/C(=C/c1cn(C)c2ccccc12)NC(=O)c1ccccc1 returned Pf growth 96h inconclusive, CHX counter 9, Shiga inhibitor 19, Sm TGR block -22%, Pf growth 48h -18% and NS1 function inh 0%.
Screening FC(F)(F)c1ccc(C2[C@H]3CN(CC4CCCCC4)[C@H](c4ccccc4)C34CC2(c2cccnc2)C4)cc1 (some centres not stated) returned Pf growth 96h 3.3µM*, CHX counter -3, Shiga inhibitor -8, Sm TGR block -29%, Pf growth 48h 3.3µM* and NS1 function inh -1%.
For Nc1c(C(=O)Nc2ccc(Cl)cc2)sc2nc(N3CCOCC3)c3c(c12)CCCC3 the results were Pf growth 96h inconclusive, CHX counter -8, Shiga inhibitor 27, Sm TGR block 0%, Pf growth 48h -10% and NS1 function inh 17%.
For CCN(CC)Cc1c(O)ccc2occ(C(=O)c3ccccc3)c12 the results were Pf growth 96h inconclusive, CHX counter 39*, Shiga inhibitor 78*, Sm TGR block -10%, Pf growth 48h 38% and NS1 function inh 1%.
Screening CCOc1ccc(S(=O)(=O)N(CC(=O)N2CCC(C(N)=O)CC2)c2ccc(F)cc2)cc1 returned Pf growth 96h -26%, CHX counter 7, Shiga inhibitor -8, Sm TGR block 1%, Pf growth 48h -8% and NS1 function inh 10%.
For Cc1ccc(S(=O)(=O)NN2C(=O)c3ccccc3NC2c2cccc(O)c2)cc1 (configuration not stated) the results were Pf growth 96h inconclusive, CHX counter 9, Shiga inhibitor -4, Sm TGR block 4% and Pf growth 48h -17%.
NC(=S)N/N=C/c1ccc(-c2ccccc2)o1 was read as Pf growth 96h 49%, CHX counter 24*, Shiga inhibitor 36*, Sm TGR block -5% and Pf growth 48h inconclusive.
Screening CC(=O)c1ccc(NS(=O)(=O)c2ccc(C)cc2)cc1 returned Pf growth 96h 34%, CHX counter 9, Shiga inhibitor 1, Sm TGR block -2% and NS1 function inh -2%.
`S=C(NCCCn1ccnc1)Nc1ccc(Cl)cc1Cl` gave Pf growth 96h 159%, CHX counter -1, Shiga inhibitor 3, Sm TGR block 32µM*, Pf growth 48h inconclusive and NS1 function inh 11%.
Cc1cc(COc2ccccc2)oc1C(=O)O was read as Pf growth 96h -6%, CHX counter 7, Sm TGR block 1%, Pf growth 48h 48% and NS1 function inh -9%.
Cc1cc2c(cc1S(=O)(=O)Nc1cccc(C#N)c1)OCC(=O)N2 was read as Sm TGR block 6%.
`O=S(=O)(c1ccccc1F)N1CCN(C(=S)NCc2ccccc2)CC1` gave Pf growth 96h 2.6µM*, CHX counter -1, Shiga inhibitor -6, Sm TGR block 5% and Pf growth 48h 3.7µM*.
For COc1ccc(-c2cc(=NCCC(=O)O)c3cc(C)ccc3o2)cc1 the results were Pf growth 96h inconclusive, CHX counter 36*, Shiga inhibitor 148*, Sm TGR block -16% and Pf growth 48h inactive.
For OCCCCCN=c1cc(-c2ccccc2)oc2ccc(Cl)cc12 the results were Pf growth 96h 13µM*, CHX counter 45*, Shiga inhibitor 85*, Sm TGR block -29%, Pf growth 48h inconclusive and NS1 function inh -12%.
Screening Cc1ccnc2nc(C(=O)OCC(=O)N3CC(C)CC(C)C3)nn12 (configuration not stated) returned Pf growth 96h 30%, Sm TGR block -1% and Pf growth 48h -24%.
CCc1ccc(-n2nc3cc(C)c(NC(=O)c4cc(OC)cc(OC)c4)cc3n2)cc1 was read as Sm TGR block -3%.
`Cc1ccc(C)c(CN2CCCN(CC(=O)Nc3ccc(C)c(C)c3)S2(=O)=O)c1` gave Sm TGR block 6%.
Screening O=C(O)C1CCN(c2c([N+](=O)[O-])cc(C(F)(F)F)cc2[N+](=O)[O-])CC1 returned Pf growth 96h -13%, CHX counter -5, Shiga inhibitor -7, Sm TGR block 14%, Pf growth 48h -23% and NS1 function inh -50%.
Screening Cc1ccc(Cn2ccnc2SCC(=O)Nc2nnc(C)s2)cc1 returned Sm TGR block 0%.
For NC(=O)CCCn1c(C(=O)c2cc(Cl)c(N)c(Cl)c2)c2ccc([N+](=O)[O-])cc2[n+]1[O-] the results were Pf growth 96h 9.3µM*, Sm TGR block -14% and Pf growth 48h inconclusive.
`Cc1ccccc1NC(=O)Cn1nc(C(=O)O)c2ccccc2c1=O` gave Pf growth 96h 4%, CHX counter -6, Shiga inhibitor -6, Sm TGR block 2%, Pf growth 48h 17% and NS1 function inh -14%.
